Bioassay records (PubChem)
In the library only some 3.6% were active in any assay of this set; here they are far more common.
KAT2A inh: qHTS Assay for Inhibitors of GCN5L2. Histone acetyltransferase KAT2A (Homo sapiens), Q92830. GCN5L2 HAT assay, ThioGlo1 CoA-SH fluorescence. Potency, µM (titrated, usually from 58.9 µM), without a hit: at the top dose activity change, negative = inhibition, usual class: inhibitors. 0.21% of 390,000 active; also: % is scaled to controls: 0 for no effect and ±100 for the full control effect
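Enzyme at 20nM final was mixed with library compounds for 15 min at room temperature. Peptide H3(1-25) at 75uM, acetyl-CoA at 70uM and ThioGlo1 at 50uM were then added. Plates were read immediately and after 20 min (Ex340nm/Em540nm).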
NPSR antag: qHTS Assay for Antagonists of the Neuropeptide S Receptor: cAMP Signal Transduction | 1% of 220,000 active | Q6W5P4 | CHO-NPSR cells, cAMP TR-FRET, antagonist mode | Potency, µM (titrated, usually from 38.3 µM), for the others: top-dose activity change, negative = inhibition, actives largely listed as inhibitors; also: % is scaled to controls: 0 for no effect and ±100 for the full control effect; nearly all actives have a fitted effect of over 50% in size
Target sequence (Q6W5P4 whole entry, looked up): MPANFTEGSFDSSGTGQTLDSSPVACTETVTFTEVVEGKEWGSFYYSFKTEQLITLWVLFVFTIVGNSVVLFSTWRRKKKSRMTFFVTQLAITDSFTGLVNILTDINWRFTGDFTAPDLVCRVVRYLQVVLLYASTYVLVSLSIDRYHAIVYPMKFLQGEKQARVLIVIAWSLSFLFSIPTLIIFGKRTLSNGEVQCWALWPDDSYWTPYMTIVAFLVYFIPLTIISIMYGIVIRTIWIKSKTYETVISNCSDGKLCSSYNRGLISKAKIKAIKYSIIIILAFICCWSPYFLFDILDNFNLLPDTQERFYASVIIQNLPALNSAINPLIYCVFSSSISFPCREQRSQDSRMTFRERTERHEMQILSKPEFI
IMPase Li cell: qHTS Assay for Identifying the Cell-Membrane Permeable IMPase Inhibitors: Potentiation with Lithium; 0.35% of 210,000 active; Potency, µM (titrated, usually from 59.4 µM), for inactives: top-dose activity, negative = IMPase inhibition, actives largely listed as inhibitors; CHO-M1 cells, IP1 TR-FRET (IP-One), carbachol + lithium;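 also: IP1 builds up when IMPase is blocked and the TR-FRET signal falls; plate controls were basal vehicle for no effect and high inhibitor control for full effect; nearly all actives have a fitted effect of over 50% in size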
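IP1 accumulation measured by competitive TR-FRET in lysed CHO-M1 cells after 30 min compound exposure at 37C, with a small lithium addition to potentiate weak responses. Hill-equation AC50 from ratio and donor-channel data.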
KDM4E inh: qHTS Assay for Inhibitors of Human Jumonji Domain Containing 2E (JMJD2E); Lysine-specific demethylase 4E (Homo sapiens), B2RXH2; Potency, µM (doses to about 57.1 µM), for the others: top-dose activity change, negative = inhibition, most hits filed as inhibitors; 1.6% of 230,000 active; JMJD2E catalytic domain, FDH-coupled NADH fluorescence (FDH is formaldehyde dehydrogenase);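 also: 0% = wells with enzyme and -100% = buffer wells without enzyme; nearly all actives have a fitted effect of over 50% in size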
Epigenetic reg: Quantitative High-Throughput Screen for Regulators of Epigenetic Control. murine LDR cells, GFP reporter derepression, 30 h. 0.2% of 280,000 active. Potency, µM (highest dose often 53.9 µM), inactives show at the highest dose GFP activation, usual class: activators; also: % of control where 0% means no effect; nearly all actives have a fitted effect of over 60% in size
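In this reporter-derepression format, murine cells bearing a silenced integrated CMV-GFP locus incubate with test compound (30 h, 37 C), then are washed and imaged; fluorescent objects of 20–120 um count as induced cells.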
Sfp inh: qHTS Assay for Inhibitors of Bacillus subtilis Sfp phosphopantetheinyl transferase (PPTase) | 4'-phosphopantetheinyl transferase ffp (Bacillus subtilis), Q9F4F7 | Biochemical Sfp PPTase activity, qHTS | Potency, µM, without a hit: largest response in the series, negative = inhibition, most hits filed as inhibitors | 3.5% of 310,000 active | AID 1490, 2009;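 also: the enzyme is Sfp with the accession as filed and its product quenches rhodamine fluorescence; 0% = enzyme reaction without inhibitor and -100% = no enzyme wells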
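Sfp 15 nM + cpd, 15 min RT; start w/ rhodamine-CoA 5 uM, BHQ-2-YbbR 12.5 uM (final); 50 mM Hepes pH 7.6, 10 mM MgCl2, 0.01% NP-40, 0.01% BSA; read 525/598 nm at 0 and 30 min.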
Numbers without * were called inactive; ? = inconclusive; / = not tested or not shown; [ ] = remark or other dose. Unless noted, calls follow the shape of the dose curve; as a rule, active = well fitted curve in the direction sought with a large enough effect; inconclusive = small, poorly fitted or top-dose-only effect, or another doubt; inactive = no such curve, though single readings can be large; an effect the other way counts as inactive or inconclusive. Potency is read from the fitted curve at half-maximal effect.

SMILES | KAT2A inh | NPSR antag | IMPase Li cell | KDM4E inh | Epigenetic reg | Sfp inh
O=C(O)C[C@@H]1C(=O)O[C@@H]2C(COC(=O)c3cc(O)c(O)c(O)c3)O[C@@H](OC(=O)c3cc(O)c(O)c(O)c3)[C@@H](OC(=O)c3cc(O)c(O)c4c3[C@H]1[C@H](O)C(=O)O4)[C@H]2OC(=O)c1cc(O)c(O)c(O)c1 (stereo partly specified) | -24% | -20% | / | 0.71µM* | -3% | 45µM*
COc1ccccc1NC(=O)Cn1c(=O)n(Cc2ccccc2)c(=O)c2ccccc21 | -11% | / | / | / | 10% | /
CCOc1cc(/C=C\[N+](=O)[O-])ccc1OCC(=O)Nc1ccccc1C | -2% | 4µM* | 6%[38.3 µM] | 4% | ? | 2µM*
COc1cccc(CC(=O)N2CCc3nc(-c4ccc(OC)cc4C)c4c(c3C2)CO[C@@H](c2ccccc2)C4)c1 | / | / | 5% | -2%[11.4 µM] | / | -12%
CC(C)(C)C1=Nn2c(nnc2-c2ccccn2)SC1 | -13% | 16%[46.1 µM] | 16%[38.3 µM] | -23% | 3% | 56µM*
COc1ccc2c(c1)O[C@H](c1ccc3c(c1)OCO3)[C@@H](OC(=O)NS(=O)(=O)c1ccc(C)cc1)C2=O | / | / | 7% | 1% | 0% | 13%
CCc1cc(-c2oncc2-c2ccc(OC)cc2)c(O)cc1OC | -27% | / | / | / | / | -22%
O=C1C(Cl)=C(Nc2ccc3cn[nH]c3c2)C(=O)c2ccccc21 | -3% | 6.3µM* | / | 10µM* | 0% | 8.9µM*
c1ccc(C2[C@H]3CN(Cc4cccnc4)[C@H](c4ccccc4)C34CC2(c2ccccc2)C4)cc1 (stereo partly specified) | -3% | -55% | 11% | -11% | 5% | ?
COCCn1c(-c2ccc(NC(C)=O)cc2)nc2c1c(=O)[nH]c(=O)n2CC(C)C | -13% | / | / | / | / | 2%
N#C/C(=C\c1ccc(O)c(O)c1)C(=O)OCCc1cccs1 | ? | / | 13% | 22µM* | 9% | 1%
COC(=O)CN1C(=O)[C@H]2[C@@H](c3ccc(C)o3)N3C(=O)CN(Cc4ccc(-c5ccccc5)cc4)C(=O)[C@@]3(C)[C@H]2C1=O | -23% | / | / | / | / | 13µM*
c1ccc(-c2nn[nH]n2)nc1 | 4% | 14% | / | ? | -1% | 56µM*
Cc1ccccc1CS(=O)(=O)c1nnc([C@H](Cc2ccccc2)NC(=O)OC(C)(C)C)o1 | ? | 10µM* | 18%[38.3 µM] | 8% | -1% | 7.9µM*
O=c1c(-c2ccco2)[n+]([O-])c2ccccc2n1OCc1ccccc1[N+](=O)[O-] | -4% | -36% | 14% | ? | ? | 50µM*
Oc1[nH]c2ccc(Br)cc2c1N=NC(=S)N1CCOCC1 | -10% | ? | / | ? | -1% | -25%
O=C(NCc1ccc(Cl)cc1)c1cccc(NC2=NC3CS(=O)(=O)CC3S2)c1 (stereo unspecified) | 28µM* | / | / | / | / | 19%
COc1ccc(N2CCN(C(CNC(=O)CC(C)C)c3ccc4c(c3)OCO4)CC2)cc1 (stereo unspecified) | 2% | / | / | / | 0% | /
CCSc1nc2sc3c(c2c2[n+]1CC(CBr)O2)CCCC3 (stereo unspecified) | -7% | -13% | / | ? | -2% | 50µM*
COc1ccc(Cn2c(NCC(C)C)nc3c2c(=O)n(C)c(=O)n3C)cc1 | -3% | / | / | / | 1% | /
c1nc(NCCc2cnc[nH]2)c2[nH]cnc2n1 | / | / | -8% | / | / | /
CC(=O)NC(c1ccco1)c1cc(Cl)c2ccc(N(C)C)nc2c1O (stereo unspecified) | -10% | / | / | / | / | /
